Experimental data as given in PMC11062922 (Nature Chemical Biology, 2023).
Like-named read-outs stand apart in the source and are kept apart here.

How the values were obtained:
ABL1 = tested on: ABL1; design: species or system human, MV4-11 + K-562 + COLO205 + SK-N-BE2 + OVCAR-8; conditions: read-out: apparent Kd, compound concentrations: 100 nM and 1000 nM (sheet 'Samples'), n = 1
ABL2 = tested on: ABL2; design: species or system human, MV4-11 + K-562 + COLO205 + SK-N-BE2 + OVCAR-8; conditions: read-out: apparent Kd, compound concentrations: 100 nM and 1000 nM (sheet 'Samples'), n = 1
BCR = tested on: BCR; design: species or system human, MV4-11 + K-562 + COLO205 + SK-N-BE2 + OVCAR-8; conditions: read-out: apparent Kd, compound concentrations: 100 nM and 1000 nM (sheet 'Samples'), n = 1
EGFR = tested on: EGFR; design: species or system human, MV4-11 + K-562 + COLO205 + SK-N-BE2 + OVCAR-8; conditions: read-out: apparent Kd, compound concentrations: 100 nM and 1000 nM (sheet 'Samples'), n = 1
GAK = tested on: GAK; design: species or system human, MV4-11 + K-562 + COLO205 + SK-N-BE2 + OVCAR-8; conditions: read-out: apparent Kd, compound concentrations: 100 nM and 1000 nM (sheet 'Samples'), n = 1
LCK = tested on: LCK; design: species or system human, MV4-11 + K-562 + COLO205 + SK-N-BE2 + OVCAR-8; conditions: read-out: apparent Kd, compound concentrations: 100 nM and 1000 nM (sheet 'Samples'), n = 1
RIPK2 = tested on: RIPK2; design: species or system human, MV4-11 + K-562 + COLO205 + SK-N-BE2 + OVCAR-8; conditions: read-out: apparent Kd, compound concentrations: 100 nM and 1000 nM (sheet 'Samples'), n = 1
RIPK3 = tested on: RIPK3; design: species or system human, MV4-11 + K-562 + COLO205 + SK-N-BE2 + OVCAR-8; conditions: read-out: apparent Kd, compound concentrations: 100 nM and 1000 nM (sheet 'Samples'), n = 1
YES1 = tested on: YES1; design: species or system human, MV4-11 + K-562 + COLO205 + SK-N-BE2 + OVCAR-8; conditions: read-out: apparent Kd, compound concentrations: 100 nM and 1000 nM (sheet 'Samples'), n = 1
FRK = tested on: FRK; design: species or system human, MV4-11 + K-562 + COLO205 + SK-N-BE2 + OVCAR-8; conditions: read-out: apparent Kd, compound concentrations: 100 nM and 1000 nM (sheet 'Samples'), n = 1
FYN = tested on: FYN; design: species or system human, MV4-11 + K-562 + COLO205 + SK-N-BE2 + OVCAR-8; conditions: read-out: apparent Kd, compound concentrations: 100 nM and 1000 nM (sheet 'Samples'), n = 1
HCK = tested on: HCK; design: species or system human, MV4-11 + K-562 + COLO205 + SK-N-BE2 + OVCAR-8; conditions: read-out: apparent Kd, compound concentrations: 100 nM and 1000 nM (sheet 'Samples'), n = 1
LYN = tested on: LYN; design: species or system human, MV4-11 + K-562 + COLO205 + SK-N-BE2 + OVCAR-8; conditions: read-out: apparent Kd, compound concentrations: 100 nM and 1000 nM (sheet 'Samples'), n = 1
RET = tested on: RET; design: species or system human, MV4-11 + K-562 + COLO205 + SK-N-BE2 + OVCAR-8; conditions: read-out: apparent Kd, compound concentrations: 100 nM and 1000 nM (sheet 'Samples'), n = 1
Q6ZSR9 = Q6ZSR9 (human, UniProt Q6ZSR9); design: species or system MV4-11 + K-562 + COLO205 + SK-N-BE2 + OVCAR-8; conditions: read-out: apparent Kd; compound concentrations: 100 nM and 1000 nM (sheet 'Samples'), CATDS: 3.5510221653806698E-2; n = 1
PTK6 = tested on: PTK6; design: species or system human, MV4-11 + K-562 + COLO205 + SK-N-BE2 + OVCAR-8; conditions: read-out: apparent Kd, compound concentrations: 100 nM and 1000 nM (sheet 'Samples'), n = 1

Q6ZSR9, sequence (Q6ZSR9 whole entry, looked up): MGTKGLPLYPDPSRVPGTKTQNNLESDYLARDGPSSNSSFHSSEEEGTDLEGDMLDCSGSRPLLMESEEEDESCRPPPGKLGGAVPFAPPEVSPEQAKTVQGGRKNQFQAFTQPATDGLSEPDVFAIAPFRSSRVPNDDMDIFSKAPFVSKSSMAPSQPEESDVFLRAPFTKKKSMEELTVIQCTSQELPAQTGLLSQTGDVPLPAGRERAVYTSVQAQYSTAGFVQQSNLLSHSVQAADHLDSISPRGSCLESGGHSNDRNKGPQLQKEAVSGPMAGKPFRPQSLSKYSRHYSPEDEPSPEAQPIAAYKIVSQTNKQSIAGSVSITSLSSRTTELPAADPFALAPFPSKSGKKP

Compound `CC(=O)N1CCN(c2ccc(Nc3nccc(-c4sc(C(C)C)nc4-c4cccc(NS(=O)(=O)c5ccccc5)c4)n3)cn2)CC1` [GSK1645872A] has a potency estimated from few doses (ABL1; CATDS: 2.9890665121479899E-2) of 746 nM, a potency estimated from few doses (ABL2; CATDS: 6.8030281480511795E-2) of 166 nM and a potency estimated from few doses (BCR; CATDS: 2.6881466096611999E-2) of 991 nM. For the same compound, the potency estimated from few doses (EGFR; CATDS: 3.0506753540730399E-2) was 710 nM, the potency estimated from few doses (GAK; CATDS: 3.3630312969228401E-2) was 566 nM and the potency estimated from few doses (LCK; CATDS: 2.6338913401390801E-2) was 1050 nM. It also gave a potency estimated from few doses (RIPK2; CATDS: 3.4620572917050799E-2) of 532 nM, a potency estimated from few doses (RIPK3; CATDS: 4.0939196436341502E-2) of 381 nM and a potency estimated from few doses (YES1; CATDS: 4.4721674656853803E-2) of 324 nM.
In the case of `CN1CCc2ccc(Nc3nccc(-c4c(-c5cccc(NC(=O)c6c(F)cccc6F)c5)nc5ccccn45)n3)cc2C1.Cl` [GSK1010829B], the potency estimated from few doses (ABL1; CATDS: 3.3461879574950899E-2) was 1490 nM, the potency estimated from few doses (ABL2; CATDS: 5.23803591077244E-2) was 515 nM and the potency estimated from few doses (EGFR; CATDS: 3.29518195590447E-2) was 1570 nM. The potency estimated from few doses (FRK; CATDS: 4.3093308654231798E-2) was 770 nM, the potency estimated from few doses (FYN; CATDS: 4.4096007495545798E-2) was 732 nM and the potency estimated from few doses (HCK; CATDS: 7.6691780637307694E-2) was 270 nM. It also gave a potency estimated from few doses (LCK; CATDS: 0.10139412977774399) of 180 nM, a potency estimated from few doses (LYN; CATDS: 6.0028262979631E-2) of 403 nM and a potency estimated from few doses (RET; CATDS: 6.1387367146580003E-2) of 387 nM. For the same compound, the potency estimated from few doses (RIPK2; CATDS: 3.7106800723599898E-2) was 1110 nM, the potency estimated from few doses (RIPK3; CATDS: 5.0630244265372597E-2) was 550 nM and the potency estimated from few doses (YES1; CATDS: 8.6634925532114604E-2) was 225 nM.
`CN1CCN(Cc2ccc(NC(=O)Nc3ccc(N(C)c4ccnc(Nc5ccc(CS(C)(=O)=O)cc5)n4)cc3)cc2)CC1.Cl` [GW827654A] gave a potency estimated from few doses (ABL1; CATDS: 3.4576588551286799E-2) of 1820 nM, a potency estimated from few doses (ABL2; CATDS: 5.6323659121428699E-2) of 400 nM and a potency estimated from few doses (BCR; CATDS: 3.6645994259317798E-2) of 1440 nM. The potency estimated from few doses (Q6ZSR9) was 1630 nM and the potency estimated from few doses (RET; CATDS: 0.30394920877794601) was 22.8 nM.
For `c1ccc(Oc2ccc(Nc3ccnc4cc(-c5ccc(CN6CCCCC6)o5)ccc34)cc2)nc1` [GW567143X], the potency estimated from few doses (ABL1; CATDS: 4.7219356438219597E-2) was 634 nM, the potency estimated from few doses (FRK; CATDS: 3.9738345055864897E-2) was 1100 nM and the potency estimated from few doses (FYN; CATDS: 4.4213624367354799E-2) was 771 nM. For the same compound, the potency estimated from few doses (GAK; CATDS: 4.2163459383367997E-2) was 895 nM, the potency estimated from few doses (HCK; CATDS: 0.14005546575241301) was 68.8 nM and the potency estimated from few doses (LCK; CATDS: 5.0953813421882002E-2) was 515 nM. For the same compound, the potency estimated from few doses (LYN; CATDS: 4.1336056970238899E-2) was 956 nM, the potency estimated from few doses (PTK6; CATDS: 0.13556199485993101) was 72.4 nM and the potency estimated from few doses (RIPK2; CATDS: 0.12946024003761) was 77.9 nM. The potency estimated from few doses (RIPK3; CATDS: 4.1439147975506997E-2) was 948 nM and the potency estimated from few doses (YES1; CATDS: 5.50755734526098E-2) was 421 nM.
`N#Cc1cnc2cc(-c3cnc(CNCCN4CCOCC4)s3)ccc2c1Nc1ccc(Oc2ccccc2)cc1` [GW664114X] gave a potency estimated from few doses (ABL1; CATDS: 4.8325821133258902E-2) of 1130 nM, a potency estimated from few doses (EGFR; CATDS: 4.1929469071091803E-2) of 2090 nM and a potency estimated from few doses (FYN; CATDS: 5.3110051753070202E-2) of 831 nM. For the same compound, the potency estimated from few doses (HCK; CATDS: 0.211931822213385) was 69.1 nM, the potency estimated from few doses (LCK; CATDS: 5.7694634687651798E-2) was 657 nM and the potency estimated from few doses (LYN; CATDS: 6.1309680787230501E-2) was 562 nM. The potency estimated from few doses (YES1; CATDS: 7.4593421105350805E-2) was 361 nM.
Compound `COc1cc2nccc(Nc3ccc(Oc4ccccc4)cc3)c2cc1OC.Cl` [GI261656A] has a potency estimated from few doses (ABL1; CATDS: 4.9234778502166003E-2) of 661 nM, a potency estimated from few doses (EGFR; CATDS: 3.8994788715485701E-2) of 2360 nM and a potency estimated from few doses (FRK; CATDS: 5.3958789023196299E-2) of 470 nM. The potency estimated from few doses (FYN; CATDS: 5.8520288071811297E-2) was 360 nM, the potency estimated from few doses (HCK; CATDS: 0.224802192402594) was 23.3 nM and the potency estimated from few doses (LCK; CATDS: 9.1462099087555204E-2) was 115 nM. For the same compound, the potency estimated from few doses (LYN; CATDS: 7.8976671860543801E-2) was 160 nM, the potency estimated from few doses (PTK6; CATDS: 8.1912311053812595E-2) was 147 nM and the potency estimated from few doses (RIPK2; CATDS: 0.26781417161536297) was 18.1 nM. For the same compound, the potency estimated from few doses (RIPK3; CATDS: 5.1839194955901301E-2) was 542 nM and the potency estimated from few doses (YES1; CATDS: 0.10993421284825) was 78.7 nM.
